# In the supplement of paper PMC11732987, “Enantioselective OTUD7B fragment discovery through chemoproteomics screening and high-throughput optimisation” (Communications Chemistry, 2025):
# Unmarked numbers belong to inactive results.
# Experiments:
# Assay in all cases: log2 ratio of Biotin-Ahx-Ub-VS probe labelling (fragment/DMSO); higher = less target engagement (more negative = stronger competition), active = hit call of the paper (q ≤ 0.05, log2 ratio ≤ -1)
# Conditions in all cases: compound concentration: 200 uM; treatment time: 3 h
# OTUD6B = molecular target: T1, OTUD6B (UniProt Q8N6M0)
# T1 sequence (whole entry): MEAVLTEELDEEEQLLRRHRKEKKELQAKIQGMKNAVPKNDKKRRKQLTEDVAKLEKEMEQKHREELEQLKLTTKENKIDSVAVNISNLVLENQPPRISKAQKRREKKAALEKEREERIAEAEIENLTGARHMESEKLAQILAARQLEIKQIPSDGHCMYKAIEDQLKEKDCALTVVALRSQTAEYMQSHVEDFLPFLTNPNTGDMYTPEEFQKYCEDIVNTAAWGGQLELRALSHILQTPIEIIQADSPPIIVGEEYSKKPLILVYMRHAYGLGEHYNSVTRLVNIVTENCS
# How it was run: (§1)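 Using Biotin-Ahx-Ub-VS at 0.5 µM final for 1 h, DUBs were labelled in HEK293T lysate (495 µg per sample) that had first been treated in triplicate with fragment at 200 µM or vehicle for 3 h. NeutrAvidin enrichment, LysC and trypsin digestion and diaPASEF LC-MS/MS followed. Spectronaut label-free quantities were global-median-normalised. Values are average log2 fragment/vehicle ratios by unpaired t-test, using proteins with ≥2 unique peptides.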
# OTUD7B = molecular target: T2, OTUD7B (UniProt Q6GQQ9)
# T2 sequence (whole entry): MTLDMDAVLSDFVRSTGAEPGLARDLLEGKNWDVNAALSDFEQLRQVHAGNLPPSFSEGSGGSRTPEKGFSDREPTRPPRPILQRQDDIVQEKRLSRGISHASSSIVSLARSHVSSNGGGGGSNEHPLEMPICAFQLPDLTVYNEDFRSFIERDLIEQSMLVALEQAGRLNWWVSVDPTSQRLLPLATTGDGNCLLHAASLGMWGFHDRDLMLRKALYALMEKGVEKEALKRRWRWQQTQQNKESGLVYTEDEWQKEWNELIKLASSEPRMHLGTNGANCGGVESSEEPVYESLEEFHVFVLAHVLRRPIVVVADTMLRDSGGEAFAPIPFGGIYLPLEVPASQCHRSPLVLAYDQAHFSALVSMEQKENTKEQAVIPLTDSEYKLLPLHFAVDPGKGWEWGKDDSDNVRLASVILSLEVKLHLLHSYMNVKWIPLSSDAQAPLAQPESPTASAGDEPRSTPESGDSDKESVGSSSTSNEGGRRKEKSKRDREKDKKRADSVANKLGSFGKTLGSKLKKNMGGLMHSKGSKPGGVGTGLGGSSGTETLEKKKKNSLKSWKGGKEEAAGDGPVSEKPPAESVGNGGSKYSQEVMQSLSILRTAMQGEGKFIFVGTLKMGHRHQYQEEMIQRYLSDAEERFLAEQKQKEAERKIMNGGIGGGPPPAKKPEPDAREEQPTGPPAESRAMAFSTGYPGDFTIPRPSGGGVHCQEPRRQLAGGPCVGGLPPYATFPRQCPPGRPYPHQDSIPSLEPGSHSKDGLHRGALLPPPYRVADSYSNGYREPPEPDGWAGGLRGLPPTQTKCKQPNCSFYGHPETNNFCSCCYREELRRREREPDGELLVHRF
# How it was run: as §1
# PRPF8 = PRPF8 (UniProt Q6P2Q9)
# How it was run: as §1
# PSMD7 = molecular target: T3, PSMD7 (UniProt P51665)
# T3 sequence (whole entry): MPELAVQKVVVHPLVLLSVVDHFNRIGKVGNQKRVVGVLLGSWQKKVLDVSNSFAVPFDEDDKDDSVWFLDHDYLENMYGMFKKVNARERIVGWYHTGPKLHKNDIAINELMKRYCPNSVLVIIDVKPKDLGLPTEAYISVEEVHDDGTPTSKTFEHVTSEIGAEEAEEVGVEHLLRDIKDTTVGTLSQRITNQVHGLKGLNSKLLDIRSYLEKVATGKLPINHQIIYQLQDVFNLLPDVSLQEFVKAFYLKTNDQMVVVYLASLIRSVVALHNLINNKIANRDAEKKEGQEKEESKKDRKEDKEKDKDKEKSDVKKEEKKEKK
# How it was run: as §1
# UCHL1 = UCHL1 (UniProt P09936)
# How it was run: as §1
# UCHL3 = molecular target: T4, UCHL3 (UniProt P15374)
# T4 sequence (whole entry): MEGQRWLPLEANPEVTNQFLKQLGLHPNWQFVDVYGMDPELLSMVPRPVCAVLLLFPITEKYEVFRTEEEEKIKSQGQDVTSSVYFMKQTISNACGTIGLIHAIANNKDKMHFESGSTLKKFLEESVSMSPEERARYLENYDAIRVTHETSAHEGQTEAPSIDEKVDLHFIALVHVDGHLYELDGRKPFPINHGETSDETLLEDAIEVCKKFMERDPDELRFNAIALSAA
# How it was run: as §1
# UCHL5 = molecular target: T5, UCHL5 (UniProt Q9Y5K5)
# T5 sequence (whole entry): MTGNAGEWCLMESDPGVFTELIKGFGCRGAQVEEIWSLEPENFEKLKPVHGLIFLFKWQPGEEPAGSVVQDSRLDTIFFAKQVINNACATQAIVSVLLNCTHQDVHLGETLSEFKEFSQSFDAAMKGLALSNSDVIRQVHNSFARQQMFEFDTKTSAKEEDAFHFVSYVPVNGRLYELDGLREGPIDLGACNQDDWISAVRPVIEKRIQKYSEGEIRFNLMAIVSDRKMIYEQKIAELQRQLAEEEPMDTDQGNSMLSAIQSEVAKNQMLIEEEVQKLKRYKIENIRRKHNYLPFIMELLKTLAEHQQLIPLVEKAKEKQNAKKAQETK
# How it was run: as §1
# USP10 = USP10 (UniProt Q14694)
# How it was run: as §1
# USP15 = molecular target: T6, USP15 (UniProt Q9Y4E8)
# T6 sequence (whole entry): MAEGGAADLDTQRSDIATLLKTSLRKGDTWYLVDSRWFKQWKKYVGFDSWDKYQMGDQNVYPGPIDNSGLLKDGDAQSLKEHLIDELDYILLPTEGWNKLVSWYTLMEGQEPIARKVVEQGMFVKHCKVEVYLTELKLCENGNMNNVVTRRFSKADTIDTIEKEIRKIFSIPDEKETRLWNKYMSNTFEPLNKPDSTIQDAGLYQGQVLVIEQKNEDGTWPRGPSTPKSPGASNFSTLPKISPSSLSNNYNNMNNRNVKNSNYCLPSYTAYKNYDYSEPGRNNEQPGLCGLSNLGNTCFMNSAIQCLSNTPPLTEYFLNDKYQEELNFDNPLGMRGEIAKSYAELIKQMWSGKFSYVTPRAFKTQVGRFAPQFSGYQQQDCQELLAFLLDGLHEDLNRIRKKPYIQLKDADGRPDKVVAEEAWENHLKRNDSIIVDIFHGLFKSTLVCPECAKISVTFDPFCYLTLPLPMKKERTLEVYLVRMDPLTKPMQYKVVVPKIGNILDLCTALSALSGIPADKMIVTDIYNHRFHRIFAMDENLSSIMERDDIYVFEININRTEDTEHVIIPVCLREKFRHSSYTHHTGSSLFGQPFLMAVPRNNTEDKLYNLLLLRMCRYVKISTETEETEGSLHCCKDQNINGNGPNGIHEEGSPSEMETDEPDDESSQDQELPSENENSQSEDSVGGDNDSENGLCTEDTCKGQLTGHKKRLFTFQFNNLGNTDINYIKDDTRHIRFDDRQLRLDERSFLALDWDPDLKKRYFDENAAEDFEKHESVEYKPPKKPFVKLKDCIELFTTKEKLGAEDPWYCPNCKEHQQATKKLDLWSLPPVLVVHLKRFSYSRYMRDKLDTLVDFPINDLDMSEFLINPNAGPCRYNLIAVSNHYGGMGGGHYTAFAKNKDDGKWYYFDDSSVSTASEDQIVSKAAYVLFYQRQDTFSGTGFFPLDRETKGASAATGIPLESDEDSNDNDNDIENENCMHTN
# How it was run: as §1
# USP16 = USP16 (UniProt Q9Y5T5)
# How it was run: as §1
# UCHL1, sequence (P09936 whole entry, looked up): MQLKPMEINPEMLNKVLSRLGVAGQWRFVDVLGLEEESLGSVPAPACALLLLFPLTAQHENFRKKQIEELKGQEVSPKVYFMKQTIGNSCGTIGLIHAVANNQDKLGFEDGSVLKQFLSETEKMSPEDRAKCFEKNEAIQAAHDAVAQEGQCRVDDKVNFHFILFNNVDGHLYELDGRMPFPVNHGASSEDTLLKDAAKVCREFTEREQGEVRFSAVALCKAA
# USP10, sequence (Q14694 whole entry): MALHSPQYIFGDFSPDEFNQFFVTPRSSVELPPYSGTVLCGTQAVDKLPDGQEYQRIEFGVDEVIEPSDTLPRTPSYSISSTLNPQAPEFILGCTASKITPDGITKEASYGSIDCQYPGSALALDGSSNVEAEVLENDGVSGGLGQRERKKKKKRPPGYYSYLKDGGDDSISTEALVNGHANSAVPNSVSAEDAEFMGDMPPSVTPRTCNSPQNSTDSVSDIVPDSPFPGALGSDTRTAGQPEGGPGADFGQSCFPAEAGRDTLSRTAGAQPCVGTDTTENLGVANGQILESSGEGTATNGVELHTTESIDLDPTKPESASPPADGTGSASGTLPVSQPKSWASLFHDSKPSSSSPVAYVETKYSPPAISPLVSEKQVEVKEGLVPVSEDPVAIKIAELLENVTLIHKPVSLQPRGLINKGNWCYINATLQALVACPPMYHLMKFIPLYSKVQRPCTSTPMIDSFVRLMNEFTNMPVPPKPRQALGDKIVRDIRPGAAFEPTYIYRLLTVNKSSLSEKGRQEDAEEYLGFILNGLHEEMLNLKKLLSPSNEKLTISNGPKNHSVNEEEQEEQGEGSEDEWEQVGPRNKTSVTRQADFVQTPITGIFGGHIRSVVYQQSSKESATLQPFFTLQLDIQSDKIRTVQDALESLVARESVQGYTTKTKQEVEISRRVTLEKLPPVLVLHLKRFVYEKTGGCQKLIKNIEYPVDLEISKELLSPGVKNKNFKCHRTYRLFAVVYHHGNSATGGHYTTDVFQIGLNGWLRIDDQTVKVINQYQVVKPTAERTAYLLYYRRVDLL
# USP16, sequence (Q9Y5T5 whole entry, looked up): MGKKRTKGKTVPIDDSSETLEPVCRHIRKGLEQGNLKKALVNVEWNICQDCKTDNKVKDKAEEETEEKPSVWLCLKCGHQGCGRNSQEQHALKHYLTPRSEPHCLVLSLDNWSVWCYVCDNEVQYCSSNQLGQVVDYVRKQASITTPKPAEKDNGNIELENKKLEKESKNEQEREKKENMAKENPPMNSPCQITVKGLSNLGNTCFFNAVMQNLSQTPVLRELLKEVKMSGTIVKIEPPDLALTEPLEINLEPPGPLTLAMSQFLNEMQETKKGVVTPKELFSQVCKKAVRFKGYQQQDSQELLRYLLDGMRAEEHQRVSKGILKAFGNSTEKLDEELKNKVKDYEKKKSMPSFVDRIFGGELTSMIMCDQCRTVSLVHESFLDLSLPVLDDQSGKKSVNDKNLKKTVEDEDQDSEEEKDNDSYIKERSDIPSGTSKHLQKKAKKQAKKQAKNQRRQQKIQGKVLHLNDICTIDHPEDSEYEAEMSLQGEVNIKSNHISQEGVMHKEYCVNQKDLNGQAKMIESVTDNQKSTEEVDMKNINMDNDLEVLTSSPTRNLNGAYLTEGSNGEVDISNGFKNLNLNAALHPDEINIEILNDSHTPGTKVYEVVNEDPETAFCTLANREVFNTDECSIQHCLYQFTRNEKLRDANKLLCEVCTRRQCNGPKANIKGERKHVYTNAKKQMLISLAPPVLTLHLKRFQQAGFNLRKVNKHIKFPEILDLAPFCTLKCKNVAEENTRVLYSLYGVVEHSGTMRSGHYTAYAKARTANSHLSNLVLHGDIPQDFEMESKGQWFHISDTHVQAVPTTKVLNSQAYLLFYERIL
smiles,measurement,setting,value
O=C(CCl)N1CCc2nc[nH]c2C1c1ccc(Cl)cc1 (stereo not given),log2 ratio of Biotin-Ahx-Ub-VS probe labelling,OTUD6B,-0.263
same,log2 ratio of Biotin-Ahx-Ub-VS probe labelling,OTUD7B,-1.05 (active)
same,log2 ratio of Biotin-Ahx-Ub-VS probe labelling,PRPF8,-0.0118
same,log2 ratio of Biotin-Ahx-Ub-VS probe labelling,PSMD7,-0.165
same,log2 ratio of Biotin-Ahx-Ub-VS probe labelling,UCHL1,-0.466
same,log2 ratio of Biotin-Ahx-Ub-VS probe labelling,UCHL3,0.28
same,log2 ratio of Biotin-Ahx-Ub-VS probe labelling,UCHL5,-0.221
same,log2 ratio of Biotin-Ahx-Ub-VS probe labelling,USP10,-0.161
same,log2 ratio of Biotin-Ahx-Ub-VS probe labelling,USP15,-0.182
same,log2 ratio of Biotin-Ahx-Ub-VS probe labelling,USP16,-0.287
